From PubChem
This is a sample that favours compounds with a hit; in the whole collection about 14% have one here.
4-MU autofl – 4-MU region autofluorescence. compound autofluorescence, 340/450 nm, 4-MU equivalents; active compounds read high. actives 11% (n = 59,000). max dye-equivalent concentration, M; in the data active = max dye-equivalent concentration above about 10 nM; inconclusive = mostly about 1.1 nM to 9.6 nM
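Compounds in 100 mM Tris, pH 8.0, sat 15 min at room temperature before fluorescence was read at 340 nm excitation/450 nm emission; a per-plate six-point 4-MU standard curve converted signals to dye-equivalent concentration at each compound concentration.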
CRE-bla Fsk – CRE-bla signaling modulation under forskolin stimulation | CHO CRE-bla reporter (cAMP response element driving beta-lactamase), forskolin EC10, beta-lactamase ratio | Potency, µM (highest dose often 38.2 µM), for inactives: at the top dose activity change, negative = inhibition, usual class: activators | actives 2.5% (n = 71,000) | AID 662; active = well fitted activation curve with a large enough effect in the signal ratio, with a control signal flat, not every such curve was filed as active; inconclusive = small, poorly fitted or top-dose-only effect, or effect the other way, or a change in a side signal; the % refers to the signal ratio; note: potency is the fitted concentration of half-maximal effect; % of control where 0% means no effect
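CRE-bla CHO reporter cells treated with compound titration plus EC10 NKH 477 (water-soluble forskolin), incubated 3 h at 37 °C; CCF4 loading 2 h at room temperature, 460/530 nm emission ratio read, AC50 values derived for positive or negative modulators.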
HADH2 inh – blocks human hydroxyacyl-CoA dehydrogenase type II | recombinant HADH2, NADH fluorescence, beta-hydroxybutyryl-CoA | Potency, µM (series often up to 57.1 µM), without a hit: at the top dose activity change, negative = inhibition, most hits filed as inhibitors | actives 3.4% (n = 73,000) | AID 886; note: potency is the fitted concentration of half-maximal effect; % is set by controls: 0 for no effect and ±100 for the full control effect; nearly all actives have a fitted effect of over 60% in size
Target sequence (Q99714 whole entry, looked up, one chain of several): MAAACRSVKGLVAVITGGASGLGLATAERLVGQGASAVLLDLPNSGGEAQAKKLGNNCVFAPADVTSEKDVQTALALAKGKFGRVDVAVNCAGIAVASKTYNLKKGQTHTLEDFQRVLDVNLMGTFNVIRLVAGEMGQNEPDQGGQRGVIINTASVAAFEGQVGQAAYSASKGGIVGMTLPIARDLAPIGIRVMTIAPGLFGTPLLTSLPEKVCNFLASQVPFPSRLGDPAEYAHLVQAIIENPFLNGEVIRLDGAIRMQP
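Activity measured as NADH fluorescence gain (360/450 nm), taken as the change between first and last reads of a 4-min kinetic run. Conditions: pH 9.0 Tris buffer, 20 nM E. coli-expressed His-tagged enzyme, 1 mM NAD+, 90 uM beta-hydroxybutyryl-CoA; 15-min compound preincubation.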
A350 fluor – compounds fluorescent in Alexa 350 spectral region. Compound autofluorescence, 340/450 nm, Alexa 350 dye-equivalents; active compounds read high. max dye-equivalent concentration, M. actives 11% (n = 59,000). AID 590; in the data active = max dye-equivalent concentration above about 10 nM; inconclusive = mostly about 1.1 nM to 9.6 nM
HSD17B inh – HSD17B dehydrogenase inhibition. recombinant HSD17B10, NADH fluorescence kinetic. Potency, µM (titrated, usually from 57.1 µM), for the others: top-dose activity change, negative = inhibition, usual class: inhibitors. actives 7.6% (n = 75,000);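 note: the protocol describes HADH2 (HSD17B10) and not the HSD17B4 of the title; potency is the fitted concentration of half-maximal effect; % is set by controls: 0 for no effect and ±100 for the full control effect; nearly all actives have a fitted effect of over 70% in size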
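Activity followed as NADH fluorescence increase (ex 360, em 450 nm) every 30 seconds for 4 min, using final 90 uM beta-hydroxybutyryl CoA and 1 mM NAD+. Recombinant His-tagged enzyme, 20 nM, pH 9.0 Tris buffer, 15 min compound preincubation.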
AID923 – qHTS Assay for Allosteric/Competitive Inhibitors of Caspase-1: Spectroscopic Profiling in AFC Spectral Region; compound fluorescence, AFC spectral region (405/520 nm); Potency, µM (doses to about 57.5 µM), without a hit: at the highest dose fluorescence increase, most hits filed as activators; actives 1.1% (n = 75,000); note: potency is the fitted concentration of half-maximal effect; 0% is about no effect
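Baseline compound fluorescence (AFC region, 405 nm ex/520 nm em) taken from the intercept of kinetic reads with 50 nM caspase-1 and 5 uM Ac-WEHD-AFC; normalized to an on-plate AFC standard curve; compounds titrated up to 57 uM.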
CHO via 24h – cytotoxicity in CRE-bla CHO cells at 24 h; shares compounds with CRE-bla Fsk; CRE-bla CHO viability, ATP luminescence, 24 h; activity, negative = viability loss, % at 46.1 µM; 120 tested, under 10 active
CHO via 40h – CHO cell toxicity at 40 h by ATP luminescence; CRE-bla CHO viability, ATP luminescence, 40 h; Potency, µM, inactives show max response, actives largely listed as inhibitors; AID 906; 120 tested, under 10 active; shares compounds with CRE-bla Fsk
CRE-luc potent – boosts CRE luciferase signal in HEK293 cells; shares compounds with CRE-bla Fsk; HEK293 CRE-luc2P, NKH477 EC10 potentiation, luminescence, 4 h; Potency, µM (titrated, usually from 38.3 µM), for the others: at the top dose activity, positive = activation, usual class: activators; actives 80% (n = 120)
An asterisk follows results filed as active; i = inactive; u = inconclusive; x = no result shown; ! = repeats disagree; [ ] = another dose, or the depositor's remark. Unless noted, calls come from the whole dose curve; as a rule, active = well fitted curve in the direction sought with a large enough effect; inconclusive = small, poorly fitted or top-dose-only effect, or another doubt; inactive = no such curve, though single readings can be large; an effect the other way counts as inactive or inconclusive.

SMILES	4-MU autofl	CRE-bla Fsk	HADH2 inh	A350 fluor	HSD17B inh	AID923	CHO via 24h	CHO via 40h	CRE-luc potent
CCc1nc2nc(C)cc(Nc3cccc(C(F)(F)F)c3)n2n1	i	4µM*	-2%	i	-13%	0%	-17	-28%	13µM*
CO[C@@H]1COC(=O)[C@@H](CCSC)NC(=O)C/C=C\[C@@H](C)COC(=O)[C@H](C)NC(=O)C/C=C\[C@H]1C	x	x	-2%[11.4 µM]	x	1%[11.4 µM]	0%[11.5 µM]	x	x	x
C=C1C2CC[C@@]3(C)C(c4ccoc4)OC(=O)C[C@@]13OC1CC(OC(C)=O)C(C)(C)C(CC(=O)OC)[C@@]12C (stereo not given in full)	x	x	x	x	4%	1%	x	x	x
Cc1nc2cnc(Oc3cccc(Cl)c3)nc2n(C[C@H]2CCCO2)c1=O	i	u	5%	i	2%	3%	x	x	x
COC(=O)c1ccc(CSc2ccc3nnc(-c4ccc(OC)c(OC)c4)n3n2)o1	i	1.6µM*	-7%	i	u	-1%	-20	-28%	2µM*
Nc1c(S(N)(=O)=O)cc(S(N)(=O)=O)cc1S(N)(=O)=O	i	-6%[7.6 µM]	10%[11.4 µM]	i	8%[11.4 µM]	1%[11.5 µM]	x	x	x
CCn1cc(C(=O)Nc2ccc3c(c2)OCCO3)c2cc(OC)c(OC)cc2c1=O	x	1.3µM*	1%	x	5%	-1%	-8	-18%	0.71µM*
C=CCn1c(SCC(=O)Nc2sccc2C(N)=O)nc2sc(C)c(C)c2c1=O	i	2µM*	12%	i	u	1%	u	u	4µM*
CCOc1ccc(C2=Nn3c(nnc3-c3ccccc3)SC2)cc1Cl	i	0.079µM*	-10%	i	5%	0%	-5	-8%	1.6µM*
CCCN1C[C@H](CSC)C[C@H]2c3cccc4[nH]cc(c34)C[C@@H]21	u	-23%	44%	u	7%[25.6 µM]	0%[25.7 µM]	x	x	x
OCCN1CC(O)C(O)C(O)C1CO (stereo not given)	x	x	x	x	13%	-1%	x	x	x
